Assay results reported in PubChem BioAssay AID651687 (Broad Institute, 2012).
The campaign covered roughly 350,000 compounds. About 600 (0.17%) were called active. The sample holds actives, similar compounds and a random draw of the others, so the mix is not that of the screen.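 The calls were made as follows: active = every replicate shows inhibition of at least 40%; inconclusive = mean inhibition at least 40% but some replicate below; inactive = the rest.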

test: compounds lowering acetylated PGC1a in cells – cell-based, U2OS, AlphaScreen, inhibitor mode, primary screen (AID 651687); settings: U2OS PGC1a acetylation, AlphaScreen anti-acetyl-lysine; at 15.6 µM; active compounds read high;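 also: 0% = neutral control wells and 100% = positive control wells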

Row | Compound | inhibition
1 | O=c1[nH]c2ccccc2n1C1CCN(C(c2ccccc2)c2nnnn2Cc2ccccc2)CC1 (stereo not given) | 10.6% (inactive)
2 | O=C(Cc1ccncc1)N1CCCCN2[C@@H](CO)[C@H](c3ccc(-c4ccncc4)cc3)[C@@H]2C1 | 1.83% (inactive)
3 | CCC(C)(O)C(=O)OC1C(=O)OC2CC3C(C)=CC(=O)C(O)C3(C)C3C4(O)OCC23C1C(C)C4O (stereo not given) | 80% (active)
4 | COC(=O)C[C@@H]1CC[C@@H]2NC[C@@H](O)COC[C@H]2O1 | -2.11% (inactive)
5 | COC1C(O)C(C)OC(OC2CCC3(C=O)C(CCC4C3CCC3(C)C(C5=CC(=O)OC5)CCC43O)C2)C1O (stereo not given) | 82.1% (active)
6 | OC[C@@H]1[C@H]2c3ccccc3NC[C@H]2N1Cc1cccnc1 | 3.98% (inactive)
7 | O=C(Cc1ccncc1)N1CCCCN2[C@H](CO)[C@@H](c3ccc(C#CC4(O)CCCC4)cc3)[C@H]2C1 | -7.38% (inactive)
8 | O=C(NCC1=C(c2ccc3ccccc3c2)C[C@@H]2CC[C@H]1N2Cc1ccco1)c1cccs1 | -0.267% (inactive)
9 | CCOC(=O)c1cccc(C2=C(CNC(=O)c3ccncc3)[C@H]3CC[C@@H](C2)N3Cc2ccccc2)c1 | -1.43% (inactive)
10 | COC(=O)C1=C(c2ccc(OCc3ccccc3)cc2)C[C@@H]2CC[C@H]1N2C(=O)NCc1cccc(F)c1 | -39.8% (inactive)
11 | c1ccc(C(CN2CCCCC2)c2ccccc2)cc1 | 40.7% (active)
12 | O=C(Cc1cccnc1)N1CCCCN2[C@@H](CO)[C@H](c3ccc(C#CC4CCCC4)cc3)[C@@H]2C1 | -10.8% (inactive)
13 | O=C(c1ccccc1)C(O)(CN1CCCCC1)c1ccccc1 (stereo not given) | -2.16% (inactive)
14 | COC(=O)C(c1ccccc1)N1CCCCCC1 (stereo not given) | 5.94% (inactive)
15 | N#Cc1cccc(-c2ccc([C@H]3[C@@H](CO)N4CCCCN(C(=O)Cc5cccnc5)C[C@@H]34)cc2)c1 | -1.39% (inactive)
